In PubChem BioAssay (Tox21):
Results filed as inconclusive are left out. Active and inactive are the calls of the source. Unless noted, calls follow the shape of the dose curve; as a rule, active = well fitted curve in the direction sought with a large enough effect in the repeat runs; inconclusive = weak or mixed curves; inactive = no such curve, though single readings can be large; an effect the other way counts as inactive or inconclusive.

What was measured:
[1] = qHTS RealTime-Glo MT Cell Viability Assay in HEK293 cells - 0 hour (AID 1224880); also: top concentration of the series differs between compounds; nearly all actives have a fitted effect of over 45% in size
In short: (§1)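 Luminescence readout at each listed time point; HEK293, 600 cells/well, RealTime-Glo MT reagent added with cells; compounds pinned (23 nL in DMSO) after 5 h at 37 C; continuous culture at 37 C.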

[2] = A CellTox Green Cytotoxicity Assay to monitor cytotoxicity in HEK293 cells - 32 hour (AID 1224881); also: nearly all actives have a fitted effect of over 40% in size
In short: (§2)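 Read-out: fluorescence of a cell-impermeant cyanine dye staining DNA of dead cells, proportional to cytotoxicity. HEK293, 600 cells/well with reagent, compound (23 nL DMSO) added after 5 h; reads at 0, 8, 16, 24, 32, 40 h.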

[3] = A CellTox Green Cytotoxicity Assay to monitor cytotoxicity in HepG2 cells - 0 hour (AID 1224882); also: nearly all actives have a fitted effect of over 35% in size
In short: (§3)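 HepG2, 600 cells/well premixed w/ CellTox Green; 5 h settle, 37 C/5% CO2; pintool cpd add (DMSO); 37 C, 40 h; fluorescence read at 0, 8, 16, 24, 32, 40 h.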

[4] = A CellTox Green Cytotoxicity Assay to monitor cytotoxicity in HepG2 cells - 32 hour (AID 1224883); also: nearly all actives have a fitted effect of over 50% in size
In short: as §3

[5] = A CellTox Green Cytotoxicity Assay to monitor cytotoxicity in HEK293 cells - 8 hour (AID 1224884); also: nearly all actives have a fitted effect of over 35% in size
In short: as §2

[6] = qHTS RealTime-Glo MT Cell Viability Assay in HepG2 cells - 16 hour (AID 1224885); also: nearly all actives have a fitted effect of over 50% in size
In short: (§4)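 HepG2 suspension premixed with RealTime-Glo reagents is plated at 600 cells per well and left 5 h at 37 C/5% CO2. Compounds in DMSO then go in, and bioluminescence reflecting viable cell number is recorded over 40 h.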

[7] = qHTS RealTime-Glo MT Cell Viability Assay in HEK293 cells - 24 hour (AID 1224886); also: nearly all actives have a fitted effect of over 50% in size; also: potency is read from the fitted curve at half-maximal effect
In short: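 Reads taken at 0, 8, 16, 24, 32 and 40 h from the same wells. HEK293 cells (600/well) carried RealTime-Glo reagents from seeding, with compound added after a 5 h settle at 37 C.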

[8] = qHTS RealTime-Glo MT Cell Viability Assay in HEK293 cells - 8 hour (AID 1224887); also: nearly all actives have a fitted effect of over 50% in size; also: potency is read from the fitted curve at half-maximal effect
In short: as §1

[9] = A CellTox Green Cytotoxicity Assay to monitor cytotoxicity in HEK293 cells - 16 hour (AID 1224888); also: nearly all actives have a fitted effect of over 35% in size
In short: as §2

[10] = qHTS RealTime-Glo MT Cell Viability Assay in HepG2 cells - 0 hour (AID 1224889); also: nearly all actives have a fitted effect of over 50% in size
In short: as §4

[11] = A CellTox Green Cytotoxicity Assay to monitor cytotoxicity in HepG2 cells - 8 hour (AID 1224890); also: nearly all actives have a fitted effect of over 45% in size
In short: as §3

[12] = qHTS assay to identify small molecule antagonists of the estrogen receptor alpha (ER-alpha) signaling pathway using the BG1 cell line in the presence of 0.1 nM 17-beta-estradiol - cell viability counter screen (AID 1259241); also: nearly all actives have a fitted effect of over 40% in size
In short: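 Following 5 days in phenol red-free medium with charcoal-stripped serum, VM7Luc4E2 cells received test compounds alongside 0.1 nM 17beta-estradiol (final) at 37C for 22 hr. Live cells were then quantified via protease-substrate fluorescence.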

[13] = qHTS assay to identify small molecule antagonists of the androgen receptor (AR) signaling pathway using the MDA cell line in the presence of 0.5 nM R1881 - cell viability counter screen (AID 1259242); also: nearly all actives have a fitted effect of over 45% in size
In short: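 Live-cell protease fluorescence, CellTiter-Fluor, 30 min at 37C. Cells: MDA-kb2, 3,000/well, preincubated 5 hr. Compounds plus 0.5 nM R1881 final, 16 hr, 37C, 0% CO2.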

[14] = target: Estrogen receptor (Homo sapiens) (UniProt P03372); test: qHTS assay to identify small molecule antagonists of the estrogen receptor alpha (ER-alpha) signaling pathway using the BG1 cell line in the presence of 0.1 nM 17-beta-estradiol (AID 1259244); also: nearly all actives have a fitted effect of over 50% in size
Sequence of Estrogen receptor (Homo sapiens) (P03372 whole entry, looked up): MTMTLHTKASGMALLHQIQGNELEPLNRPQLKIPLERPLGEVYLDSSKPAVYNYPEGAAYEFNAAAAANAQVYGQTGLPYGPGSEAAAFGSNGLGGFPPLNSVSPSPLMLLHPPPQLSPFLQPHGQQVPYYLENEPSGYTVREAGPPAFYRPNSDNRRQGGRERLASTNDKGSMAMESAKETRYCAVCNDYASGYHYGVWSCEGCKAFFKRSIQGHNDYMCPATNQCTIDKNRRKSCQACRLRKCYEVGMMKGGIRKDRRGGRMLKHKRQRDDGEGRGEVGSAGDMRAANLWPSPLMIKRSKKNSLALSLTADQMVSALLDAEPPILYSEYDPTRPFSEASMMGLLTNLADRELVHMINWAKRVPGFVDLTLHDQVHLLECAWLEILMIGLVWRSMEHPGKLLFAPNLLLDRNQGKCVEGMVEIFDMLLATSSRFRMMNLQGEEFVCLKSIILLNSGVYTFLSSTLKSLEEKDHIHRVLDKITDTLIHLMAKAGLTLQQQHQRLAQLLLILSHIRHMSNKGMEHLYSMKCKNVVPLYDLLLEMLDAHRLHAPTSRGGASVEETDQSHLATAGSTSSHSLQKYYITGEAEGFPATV
In short: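 Luminescence after ONE-Glo (30 min, room temperature) measured ERE-luciferase activity in VM7Luc4E2 cells treated 22 h with compound and 0.1 nM final 17beta-estradiol as stimulator.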

[15] = qHTS assay to identify small molecule HDAC inhibitors (AID 1259364);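 also: wild-type HCT-116 cells with endogenous class I/II HDAC activity; top concentration of the series differs between compounds; nearly all actives have a fitted effect of over 45% in size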
In short: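 HCT-116 (wild type), 1,500 cells/well, overnight; compound 2 hr 37C 5% CO2; HDAC-Glo I/II reagent 30 min RT; luminescence readout.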

[16] = qHTS assay to identify small molecule HDAC inhibitors - cell viability counter screen (AID 1259365)
In short: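 HCT-116 wild-type, overnight attachment; 2hr drug exposure, 37C; CellTiter-Glo luminescent ATP readout after 30min RT.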

[17] = qHTS assay to identify small molecule agonists of the sonic hedgehog signaling (Shh) pathway - cell viability counter screen (AID 1259366); also: nearly all actives have a fitted effect of over 50% in size
In short: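 Compounds in DMSO were pin-transferred onto 3T3 Gli1-Luc cells that had settled 4hr; plates then stood 24hr at 37C and 5% CO2. One hour before the end, CellTiter-Fluor was added and fluorescence recorded.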

[18] = qHTS assay to identify small molecule antagonists of the sonic hedgehog signaling (Shh) pathway - cell viability counter screen (AID 1259367); also: nearly all actives have a fitted effect of over 55% in size; also: potency is read from the fitted curve at half-maximal effect
In short: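 Cytotoxicity was assessed in parallel with Shh reporter activity by measuring live-cell protease fluorescence (CellTiter-Fluor) in NIH/3T3 cells stably carrying Gli1-Luc, treated with compound under conditioned medium stimulation for 23 hr plus 1 hr reagent incubation.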

[19] = target: Androgen receptor (Homo sapiens) (UniProt P10275); test: qHTS assay to identify small molecule antagonists of the androgen receptor (AR) signaling pathway using the MDA cell line in the presence of 0.5 nM R1881 (AID 1259243); also: nearly all actives have a fitted effect of over 50% in size; also: potency is read from the fitted curve at half-maximal effect
Sequence of Androgen receptor (Homo sapiens) (P10275 whole entry, looked up): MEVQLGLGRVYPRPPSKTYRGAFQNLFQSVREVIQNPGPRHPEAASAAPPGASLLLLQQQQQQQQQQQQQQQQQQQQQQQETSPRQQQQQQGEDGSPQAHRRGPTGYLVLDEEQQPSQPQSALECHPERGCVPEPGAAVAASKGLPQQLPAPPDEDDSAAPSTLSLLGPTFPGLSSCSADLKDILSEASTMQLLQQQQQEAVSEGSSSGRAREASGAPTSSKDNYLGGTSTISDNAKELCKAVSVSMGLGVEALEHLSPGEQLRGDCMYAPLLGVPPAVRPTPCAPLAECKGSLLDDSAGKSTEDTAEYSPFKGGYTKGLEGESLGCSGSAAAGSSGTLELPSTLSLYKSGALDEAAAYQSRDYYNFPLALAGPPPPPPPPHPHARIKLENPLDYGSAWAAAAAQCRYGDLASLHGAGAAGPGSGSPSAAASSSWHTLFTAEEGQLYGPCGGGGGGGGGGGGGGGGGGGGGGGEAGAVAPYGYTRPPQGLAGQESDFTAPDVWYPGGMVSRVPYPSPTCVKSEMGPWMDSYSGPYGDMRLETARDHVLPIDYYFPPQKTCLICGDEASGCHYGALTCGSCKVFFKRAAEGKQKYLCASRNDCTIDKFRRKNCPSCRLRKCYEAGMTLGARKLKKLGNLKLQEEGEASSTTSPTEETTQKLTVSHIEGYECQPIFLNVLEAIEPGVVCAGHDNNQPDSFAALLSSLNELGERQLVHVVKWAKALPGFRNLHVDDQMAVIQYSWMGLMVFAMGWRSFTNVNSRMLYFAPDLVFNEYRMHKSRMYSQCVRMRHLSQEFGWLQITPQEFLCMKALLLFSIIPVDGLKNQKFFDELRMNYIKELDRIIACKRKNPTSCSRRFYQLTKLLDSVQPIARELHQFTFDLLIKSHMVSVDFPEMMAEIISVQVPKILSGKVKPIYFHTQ
In short: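 MDA-kb2, MMTV-luc (AR/GR elements); 3,000 cells/well; cpd + 0.5 nM R1881 final; 16 hr 37C, 0% CO2; ONE-Glo 30 min RT; luminescence.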

[20] = qHTS assay to identify small molecule phospholipidosis (PLD) inducers (AID 1259344; active = well fitted curve in the direction sought with a large enough effect; an effect the other way counts as inactive or inconclusive)
In short: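 Cells (HepG2, 900 per well) attach for 4 h, receive LipidTOX Red and compound together, incubate 24 h at 37 C, are fixed 30 min with paraformaldehyde/Hoechst, then imaged at one site per well.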
% is scaled to controls: 0 for no effect and ±100 for the full control effect.

O=C(CBr)Nc1ccc(Cl)cc1C(=O)c1ccccc1F
inactive: Potency [1] | Potency [2] | Potency [3] | Potency [4] | Potency [5] | Potency [6] | Potency [7] | Potency [8] | Potency [9] | Potency [10] | Potency [11] | Potency [12] | Potency [13] | Potency [14] | Potency [15] | Potency [16] | Potency [17] | Potency [18]

O=C1C(Cl)C(CCl)CN1c1cccc(C(F)(F)F)c1 (centres undefined)
active: Potency [7] 24.5 µM | Potency [8] 24.5 µM | Potency [19] 3.86 µM
inactive: Potency [1] | Potency [2] | Potency [3] | Potency [4] | Potency [5] | Potency [6] | Potency [9] | Potency [10] | Potency [11] | Potency [12] | Potency [13] | Potency [15] | Potency [16] | Potency [17] | Potency [18]

ClCc1ccccc1
inactive: Potency [1] | Potency [2] | Potency [3] | Potency [4] | Potency [5] | Potency [6] | Potency [7] | Potency [8] | Potency [9] | Potency [10] | Potency [11] | Potency [12] | Potency [13] | Potency [14] | Potency [15] | Potency [16] | Potency [17]

CCN(C)N=O
inactive: Potency [1] | Potency [2] | Potency [3] | Potency [4] | Potency [5] | Potency [6] | Potency [7] | Potency [8] | Potency [9] | Potency [10] | Potency [11] | Potency [12] | Potency [13] | Potency [14] | Potency [15] | Potency [16] | Potency [17] | Potency [18]

C=CC(=O)NCNC(=O)C=C
inactive: Potency [1] | Potency [2] | Potency [3] | Potency [4] | Potency [5] | Potency [6] | Potency [7] | Potency [8] | Potency [9] | Potency [10] | Potency [11] | Potency [12] | Potency [13] | Potency [19] | Potency [14] | outcome [20] | Potency [16] | Potency [18]

C[C@H]1CNCCc2ccc(Cl)cc21
inactive: Potency [1] | Potency [2] | Potency [3] | Potency [4] | Potency [5] | Potency [6] | Potency [7] | Potency [8] | Potency [9] | Potency [10] | Potency [11] | Potency [12] | Potency [13] | Potency [14] | PLD induction [20] 0.0663% [at 7.66 µM] | Potency [15] | Potency [16] | Potency [17] | Potency [18]

COCCOCCO
inactive: Potency [1] | Potency [2] | Potency [3] | Potency [4] | Potency [5] | Potency [6] | Potency [7] | Potency [8] | Potency [9] | Potency [10] | Potency [11] | Potency [12] | Potency [13] | Potency [14] | outcome [20] | Potency [15] | Potency [16]
active: Potency [18] 61.1 µM

CC(Cl)Cl
inactive: Potency [1] | Potency [2] | Potency [3] | Potency [4] | Potency [5] | Potency [6] | Potency [7] | Potency [8] | Potency [9] | Potency [10] | Potency [11] | Potency [13] | Potency [14] | Potency [16] | Potency [17]

C/C=C/C=O
inactive: Potency [1] | Potency [2] | Potency [3] | Potency [4] | Potency [5] | Potency [6] | Potency [7] | Potency [8] | Potency [9] | Potency [10] | Potency [11] | Potency [12] | Potency [13] | Potency [15] | Potency [16] | Potency [17] | Potency [18]

C=CC(C)=O
inactive: Potency [1] | Potency [2] | Potency [3] | Potency [4] | Potency [5] | Potency [6] | Potency [7] | Potency [8] | Potency [9] | Potency [10] | Potency [11] | Potency [13] | Potency [14] | Potency [15] | Potency [16] | Potency [17] | Potency [18]

O=Cc1ccc2c(c1)OCO2
inactive: Potency [1] | Potency [2] | Potency [3] | Potency [4] | Potency [5] | Potency [6] | Potency [7] | Potency [8] | Potency [9] | Potency [10] | Potency [11] | Potency [12] | Potency [13] | Potency [16] | Potency [17] | Potency [18]

N#Cc1ccc(Cl)cc1
inactive: Potency [1] | Potency [2] | Potency [3] | Potency [4] | Potency [5] | Potency [6] | Potency [7] | Potency [8] | Potency [9] | Potency [10] | Potency [11] | Potency [13] | Potency [14] | Potency [15] | Potency [16] | Potency [17] | Potency [18]

CC(=O)CCC(C)=O
inactive: Potency [1] | Potency [2] | Potency [3] | Potency [4] | Potency [5] | Potency [6] | Potency [7] | Potency [8] | Potency [9] | Potency [10] | Potency [11] | Potency [13] | Potency [14] | Potency [15] | Potency [16] | Potency [17] | Potency [18]

CCCN(CCCl)c1c([N+](=O)[O-])cc(C(F)(F)F)cc1[N+](=O)[O-]
active: Potency [8] 38.9 µM
inactive: Potency [1] | Potency [2] | Potency [3] | Potency [4] | Potency [5] | Potency [6] | Potency [7] | Potency [9] | Potency [10] | Potency [11] | Potency [13] | Potency [14] | Potency [15] | Potency [16] | Potency [17] | Potency [18]

C=CC(=O)OC
inactive: Potency [1] | Potency [2] | Potency [3] | Potency [4] | Potency [5] | Potency [6] | Potency [7] | Potency [8] | Potency [9] | Potency [10] | Potency [11] | Potency [12] | Potency [13] | Potency [15] | Potency [16] | Potency [17] | Potency [18]
